The list is not random: actives were taken first. Their share in the collection is about 12%.
MARV entry inh: blocks Marburg virus binding to or entry into cells. Marburg virus pseudotyped entry inhibition, cell reporter. Potency, µM (highest dose often 37.8 µM), usual class: inhibitors. 300,000 compounds, 1.8% hits; calls by dose curve; tested in HEK293 cells
CHX counter: counter-screen for Shiga toxin inhibitors: cycloheximide protein synthesis inhibition | cell reporter, cycloheximide protein synthesis inhibition counterscreen | AID 2314 | 300,000 compounds, 12% hits | max response, %; in the data active = max response mostly above about 13%, no sharp cut-off; inactive = mostly below about 14%; note: read at 38.3 µM for the half of the compounds with a filed dose
LASV entry inh: blocks Lassa virus binding to or entry into cells | Potency, µM (series often up to 37.9 µM), most hits filed as inhibitors | AID 540256 | Lassa virus pseudotype entry inhibition, cell reporter | 300,000 compounds, 1.2% hits; calls by dose curve; tested in HEK293 cells; note: nearly all actives have a fitted effect of over 50% in size
Shiga toxin inh: Shiga toxin inhibition; Vero cells, Shiga toxin protein synthesis inhibition reporter; inhibition, % at 38.7 µM; 290,000 compounds, 9.2% hits; AID 2315; in the data active = inhibition mostly above about 28%, no sharp cut-off; inactive = mostly below about 43%
Large screens that a line does not name were inactive.

COc1cccc2oc3cc(C#CC4(O)CCCCC4)ccc3c(=O)c12	CHX counter 35, Shiga toxin inh 58 (no result: MARV entry inh, LASV entry inh)
CC(=O)NS(=O)(=O)c1ccc(NC(=O)c2ccccn2)cc1	none
CCCc1[nH]nc2c1C(c1ccc(OCCN3CCOCC3)c(OC)c1)C(C#N)=C(N)O2 (configuration not stated)	CHX counter 49, LASV entry inh inconclusive, Shiga toxin inh 54
Cc1occc1C(=O)NNC(=S)NC(=O)COc1ccc(Cl)cc1Cl	CHX counter 26
c1ccc(CNc2nc(NCc3ccccc3)c3ccccc3n2)cc1	MARV entry inh inconclusive, LASV entry inh 10µM
Cc1oc(-c2cccc(C(F)(F)F)c2)nc1CN1CCOCC1	CHX counter 26.2, Shiga toxin inh 54.1
O=C(CC1CCCC1)NCCc1cn2ccccc2n1	none (no result: MARV entry inh, LASV entry inh)
Cc1cc(Br)ccc1NC(=O)CNC(=O)Cc1ccc(S(=O)(=O)N2CCOCC2)s1	MARV entry inh inconclusive (no result: CHX counter, Shiga toxin inh)
COc1ccc(N(CC(=O)NC(C)c2ccccc2)S(=O)(=O)c2ccc(C)cc2)cc1 (configuration not stated)	none
CCOc1ccc(CNC(=O)C2CCN(S(=O)(=O)CC)CC2)cc1OC	none
CC(=O)N1c2ccc(S(=O)(=O)NCCC(=O)Nc3ccc(OC(F)(F)F)cc3)cc2CC1C (configuration not stated)	none (no result: MARV entry inh, LASV entry inh)
CN(C)S(=O)(=O)c1cccc(-c2csc(N/N=C/c3ccco3)n2)c1	CHX counter 14
CC(C)OC(=O)c1cn(Cc2c(F)cccc2F)c2sc(-c3ccc(NC(=O)C(C)C)cc3)c(CN(C)Cc3ccccc3)c2c1=O	none (no result: MARV entry inh, LASV entry inh)
CSc1ccccc1NC(=S)NCc1ccc(Cl)cc1	CHX counter 37, Shiga toxin inh 151 (no result: MARV entry inh, LASV entry inh)
O=C(N1CCCC1)N1CCN(S(=O)(=O)c2ccccc2)CC1	none
COc1ccc(S(=O)(=O)N(CC(=O)NCc2cccnc2)c2ccc(C)cc2)cc1OC	none
CC(=O)c1ccc(NC(=O)C2CCC(CNS(=O)(=O)c3ccc4c(c3)CCCC(=O)N4)CC2)cc1 (configuration not stated)	none (no result: MARV entry inh, CHX counter, Shiga toxin inh)
CCCOC(=O)c1c(NC(=O)/C=C/c2cnn(C)c2C)sc(C(=O)OC)c1C	none
COc1ccc(C)cc1NC(=O)Nc1ccc(C(=O)N2CCCC2)cc1	MARV entry inh inconclusive, CHX counter 14, Shiga toxin inh 48
CCCc1c(C(=O)N2CCN(c3ccccc3OC)CC2)cnn1-c1ccccc1	none
C=CCNc1sc(C(=O)c2ccc(C)cc2)c(N)c1C#N	none
Cc1nn(-c2ccccn2)c2c1C(=O)C(Br)CC2 (configuration not stated)	MARV entry inh inconclusive
O=C(CSCCSCC(=O)c1ccco1)c1ccco1	CHX counter 13 (no result: LASV entry inh)
COc1ccc(CCNC(=O)c2ccc(=O)[nH]c2)cc1	none
COc1ccccc1N=NC1C(=O)N(C(N)=S)N=C1C (configuration not stated)	none (no result: Shiga toxin inh)
Cc1ccc(Cn2c(C)c3cnn(CC(=O)O)c(=O)c3c2C)cc1	none (no result: CHX counter, Shiga toxin inh)
COCCN=C1NN=C(c2ccc(NC(C)=O)cc2)CS1	none (no result: LASV entry inh)
Cc1cccc(NC(=O)c2ccc([N+](=O)[O-])o2)n1	MARV entry inh inconclusive, CHX counter 25
COC(=O)c1ccc(NC(=O)CSc2n[nH]c(CC(C)C)n2)cc1	LASV entry inh inconclusive (no result: CHX counter, Shiga toxin inh)
c1ccc(CN=C2NN=C(c3ccccc3)CS2)cc1	MARV entry inh inconclusive, CHX counter 55
CN(CC(=O)O)Cc1nc2ccccc2[nH]1	CHX counter 28
Cc1cc(C(=O)CCC(=O)N(C)CC(=O)Nc2ccc(OC(F)(F)F)cc2)c(C)s1	none (no result: CHX counter, Shiga toxin inh)
O=C(/C=C/c1c(F)cccc1Cl)c1ccc(O)cc1	CHX counter 24, Shiga toxin inh 58 (no result: MARV entry inh, LASV entry inh)
O=C(/C=C/c1ccc(F)cc1)NCc1cccs1	CHX counter 26, LASV entry inh inconclusive, Shiga toxin inh 94
CC(C)Oc1ccc(C(=O)Nc2ccc(N3CCCC3)cc2)cc1	CHX counter 20, Shiga toxin inh 27
Nc1nnn(CC(=O)N/N=C/C=C/c2ccccc2)n1	CHX counter 21.4, Shiga toxin inh 58.3
CCCCOc1ccc(C(=O)N/C(=C/C=C/c2ccccc2)C(=O)NC)cc1	CHX counter 10, LASV entry inh inconclusive
CS(=O)(=O)N1N=C(c2ccccc2)CC1c1cccs1 (configuration not stated)	none
COC(=O)C(CC(C)C)NC(=O)C(Cc1ccccc1)NC(=O)C1CCCN1C(=O)OC(C)(C)C (configuration not stated)	none
COc1ccc2oc(C)c(C(N)=O)c2c1	none
Cc1ccnc(Nc2nc(-c3ccc(O)cc3)cs2)c1	CHX counter 34.6, LASV entry inh inconclusive, Shiga toxin inh 119.8

Compound activity as filed in PubChem BioAssay.
